Test results taken from the supplement of paper PMC7380943.

Tests used:
[1] = test system: CLZ3 (HCA2 human fibroblast dual HR-NHEJ reporter); assay: NHEJ repair efficiency (GFP+ cells) relative to control (log10 fold); higher = more non-homologous end joining; settings: 5 µM; doxycycline 0.5 ug/mL
[2] = test system: CLZ3 (HCA2 human fibroblast dual HR-NHEJ reporter); assay: HR repair efficiency (tdTomato+ cells) relative to control (log10 fold); higher = more homologous recombination; settings: 5 µM; doxycycline 0.5 ug/mL
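For HR repair efficiency (tdTomato+ cells) relative to control in this document: compound given one day before doxycycline, which switches on I-SceI endonuclease expression to create double-strand breaks within the integrated reporter.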
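For NHEJ repair efficiency (GFP+ cells) relative to control in this document: compound given one day ahead of doxycycline, which switches on I-SceI endonuclease to cut the chromosomally integrated reporter and create DSBs.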

Row | Compound | NHEJ repair efficiency (log10) [1] | HR repair efficiency (log10) [2]
1 | CC1(C)CC[C@]2(C(=O)O)[C@H](O)C[C@]3(C)C(=CC[C@@H]4[C@@]5(C)CC[C@H](O)C(C)(C)[C@@H]5CC[C@]43C)[C@H]2C1 [Echinocystic acid] | -0.117 | 0.0642
2 | COc1ccc([C@@H]2OC[C@H]3[C@@H]2CO[C@@H]3c2ccc3c(c2)OCO3)cc1OC [Fargesin] | 0.0593 | 0.116
3 | COc1cc2oc(=O)ccc2c(OC)c1C[C@@H](O)C(C)(C)O [Toddalolactone] | 0.0484 | 0.018
4 | CCCOC(=O)c1cc(O)c(O)c(O)c1 [Propyl gallate] | -0.0069 | 0.0457
5 | CC[C@@H]1[C@H]2CCCCN3[C@H]2[C@H](C[C@H]3[C@@H]2C[C@H](C)C(=O)O2)[C@@H]2[C@H]1OC(=O)[C@H]2C [Tuberostemonine] | 0.233 | -0.0247
6 | CC(CCC(OC1OC(CO)C(O)C(O)C1OC1OC(CO)C(O)C(O)C1O)C(C)(C)O)C1CCC2(C)C3CC=C4C(CCC(OC5OC(COC6OC(CO)C(O)C(O)C6O)C(O)C(O)C5O)C4(C)C)C3(C)C(O)CC12C (configuration not stated) [Mogroside IV] | 0.0766 | 0.171
7 | Cc1cc(=O)c2c(O)c3c(cc2o1)OC(C)(C)[C@@H](O[C@@H]1O[C@H](CO)[C@@H](O)[C@H](O)[C@H]1O)C3 [Sec-O-Glucosylhamaudol] | -0.132 | -0.0801
8 | O=C(/C=C/c1ccc(O)c(O)c1)O[C@H]1[C@H](O)C[C@](O)(C(=O)O)C[C@H]1O [Cryptochlorogenic Acid] | 0.102 | 0.168
9 | O=C(O)c1ccccc1O [Salicylic acid] | 0.019 | 0.0351
10 | C=C1C(=O)[C@@]23CC[C@@H]4C(C)(C)[C@H](O)CC[C@@]4(C)[C@@H]2[C@@H](O)C[C@@H]1C3 [Tenuifolin A] | -0.0342 | -0.13
11 | C[C@@]12C[C@@]3(O)O[C@@H](O1)[C@]1(COC(=O)c4ccccc4)[C@@H]3C[C@]12O[C@@H]1O[C@H](COC(=O)c2ccccc2)[C@@H](O)[C@H](O)[C@H]1O [Benzoylpaeoniflorin] | -0.0544 | -0.0282
12 | CCOC(=O)/C=C/c1ccc(O)c(O)c1 [Ethyl Caffeate] | 0.0562 | 0.0777
13 | COc1cc2c(c(O)c1OC)-c1c(cc(OC)c(OC)c1OC)C[C@@H](C)[C@@H](C)C2 [Schisanhenol] | -0.161 | -0.0391
14 | COc1cc(/C=C/c2ccc(O)cc2)cc(OC)c1 [Pterostilbene] | 0.127 | 0.242
15 | C=C1[C@H]2CC[C@]3([C@@H]1O)[C@H]1C[C@@H]4C5(C)CCCC4([C@@H]1N(CC)C5)[C@@H]3[C@H]2O [Denudatine] | -0.089 | 0.0616
16 | Oc1ccc2c(c1)OC[C@]1(O)Cc3cc(O)c(O)cc3[C@H]21 [Brazilin] | -0.0322 | -0.00638
17 | O=C(O)[C@H]1O[C@@H](Oc2cc3oc(-c4ccccc4)cc(=O)c3c(O)c2O)[C@H](O)[C@@H](O)[C@@H]1O [Baicalin] | -0.073 | 0.053
18 | O=C(O)C1=CO[C@@H](O[C@@H]2O[C@H](CO)[C@@H](O)[C@H](O)[C@H]2O)[C@@H]2C(CO)=CC[C@H]12 [Geniposidic acid] | -0.068 | -0.00169
19 | O=C1/C(=C2\Nc3ccccc3C2=O)Nc2ccccc21 [Indigotin] | 0.00962 | -0.105
20 | C[C@@H]1O[C@@H](OC[C@H]2O[C@@H](Oc3cc(O)c4c(c3)O[C@H](c3ccc(O)c(O)c3)CC4=O)[C@H](O)[C@@H](O)[C@@H]2O)[C@H](O)[C@H](O)[C@H]1O [Eriocitrin] | 0.00276 | -0.0151
21 | CC(C)=CCc1c(-c2ccc(O)cc2O)oc2c([C@H]3C=C(C)C[C@@H](c4ccc(O)cc4O)[C@@H]3C(=O)c3ccc(O)cc3O)c(O)cc(O)c2c1=O [Kuwanon G] | 0.0109 | 0.129
22 | COc1cc2c(cc1OC)[C@H]1[C@@H](C)c3ccc(OC)c(OC)c3CN1CC2 [Corydaline] | -0.196 | -0.191
23 | Cc1ccc(C(C)C)c(O)c1 [Thymol] | 0.108 | 0.0691
24 | O=C(C=Cc1ccc(O)c(O)c1)O[C@@H]1C[C@@](O)(C(=O)O)C[C@@H](O)[C@@H]1O [5-Caffeoylquinic Acid] | -0.0761 | -0.0365
25 | COc1cc2c(cc1OC)-c1cc3ccc4c(c3c[n+]1CC2)OCO4 [Epiberberine] | -0.03 | 0.05
26 | C[C@H]1CC[C@@]2(OC1)O[C@H]1C[C@H]3[C@@H]4CC[C@@H]5C[C@@H](O)CC[C@]5(C)[C@H]4CC[C@]3(C)[C@H]1[C@@H]2C [Sarsasapogenin] | -0.068 | 0.0364
